Reference: PubChem BioAssay AID1478 (National Center for Advancing Translational Sciences (NCATS), 2009)
The whole screen tested about 200,000 compounds, of which about 860 (0.43%) were called active. Calls come from the whole dose curve; as a rule, active = well fitted inhibition curve with a large enough effect; inconclusive = small, poorly fitted or top-dose-only effect; inactive = flat fitted curve, though single readings scatter. The list comes from a sample in which actives are over-represented; it also holds similar structures and randomly drawn compounds.

target: Cruzipain (Trypanosoma cruzi) (UniProt P25779); test: qHTS Assay for Promiscuous and Specific Inhibitors of Cruzain (with detergent); conditions: purified cruzain, Z-FR-AMC fluorescence, 0.01% Triton; note: nearly all actives have a fitted effect of over 40% in size
Sequence (P25779 123-467 limits assumed): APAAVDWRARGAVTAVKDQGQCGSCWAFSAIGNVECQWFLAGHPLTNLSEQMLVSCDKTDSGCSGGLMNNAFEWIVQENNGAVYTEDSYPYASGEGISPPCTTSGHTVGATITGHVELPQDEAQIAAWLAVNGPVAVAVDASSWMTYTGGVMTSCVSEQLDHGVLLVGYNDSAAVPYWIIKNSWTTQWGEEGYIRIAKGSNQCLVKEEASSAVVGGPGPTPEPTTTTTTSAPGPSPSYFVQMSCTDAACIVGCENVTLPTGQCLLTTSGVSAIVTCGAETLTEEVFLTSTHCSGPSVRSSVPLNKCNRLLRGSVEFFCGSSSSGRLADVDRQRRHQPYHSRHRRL
Description: Cruzain (3.4.22.51) is a cysteine protease from the tropical parasite Trypanosoma cruzi. Dual qHTS experiment was performed against the NCGC compound collection in order to 1) identify novel inhibitors of the enzyme and 2) profile the compound collection for promiscuous inhibitors operating via colloidal aggregation (by performing detergent-free and detergent-containing comparison screens). Cruzain was assayed by the use of fluorogenic coumarin-based substrate Z-FR-AMC: proteolytic cleavage releases AMC, whose fluorescence is measured at 360 nm excitation and 450 nm emission. Purified cruzain was supplied by the labs of Prof. James McKerrow and Brian Shoichet, UC San Francisco.
This assay had 0.01% Triton X-100 concentration. See also releated assay "qHTS Assay for Promiscuous and Specific Inhibitors of Cruzain (without detergent)" with 0.00005% Triton X-100.
See following references for additional details:
Assay Provider: Shoichet, Brian; University of California, San Fancisco
Screening Center PI: Austin, C.P.
Screening Center: NIH Chemical Genomics Center [NCGC]
Buffer: 100 mM Sodium Acetate, pH 5.5, 5 mM DTT, Triton X-100 concentration: 0.01%.
Buffer in columns 3 and 4 as negative control (no enzyme).
Substrate solution: 2 uM final concentration of Z-FR-AMC (catalog number I-1160, Bachem) dispensed throughout the plate.
Enzyme: 1.5 nM Cruzain final concentration in columns 1, 2, 5-48. Column 1 is neutral (100% activity). Column 2 contained titration of covalent inhibitor K11777, starting concentration 1 mM, then 1:2 dilution in duplicate).
Three uL of enzyme or buffer were dispensed to 1536-well Greiner black solid bottom plates. Compounds and controls (23 nL) were transferred via Kalypsys PinTool. The plates were incubated for 15 min at room temperature, and then 1 uL of substrate solution was added to start the reaction. The plates were immediately transferred to and read 4 times every 30 seconds for 2 min on ViewLux High-throughput CCD imager (Perkin-Elmer) using 360 nm excitation and 450 nm emission fluorescence protocol. The fluorescence intensity difference between the third and the first time points (time lapse of 60 seconds) was used to compute reaction progress.
Potency is the fitted concentration of half-maximal effect.

SMILES | max response, negative = inhibition | Potency
Cc1cc2c(cc3c(SCc4cccc(Cl)c4)nnc(C)n32)o1 | -4.57% (inactive) | 
COC(=O)c1scc(-c2ccc(C)cc2)c1S(=O)(=O)Nc1cc(Cl)c(OC)cc1OC | -7.07% (inactive) | 
CC(C)c1ccc(NC(=O)C2CCN(c3nc(-c4ccc(C(C)C)cc4)no3)CC2)cc1 | 0.837% (inactive) | 
Nc1nc(SCc2ccccc2Cl)n[nH]1 | 1.94% (inactive) | 
CC(=O)c1c(O)c(C)c(O)c(Cc2c(O)c3c(c(C(=O)/C=C/c4ccccc4)c2O)OC(C)(C)C=C3)c1O | -22.4% (inactive) | 
Cc1ccc(SCCC(=O)OCC(=O)Nc2ncc(Cl)cc2Cl)cc1 |  | 25.1 µM (active)
Cc1cccn2c(=O)c3cc(C(=O)NC(C)c4ccccc4)c(=N)n(CCCO)c3nc12 (stereo not given) | -22.8% (inactive) | 
Fc1ccc(-c2nc(Nc3cccc(Cl)c3)nc3c2COc2ccccc2-3)cc1 | -3.92% (inactive) | 
O=S(=O)(NCCc1nnc2ccc(SCc3ccc(Cl)cc3Cl)nn12)c1ccccc1 | -7.61% (inactive) | 
CCOC(=O)c1c(C)[nH]c(CCC(=O)Nc2ccc(OC)c(OC)c2)c1C | 2.38% (inactive) | 
Cc1cc(C(=O)Nc2ccccc2N2CCOCC2)c2ccccc2n1 | 7.98% (inactive) | 
CCOc1ccc(/C=N/NC(N)=S)cc1 | -18.1% (inactive) | 
CCc1nc(-c2cc(S(=O)(=O)N3CCN(c4ccc(OC)cc4)CC3)ccc2OC)no1 | -3.17% (inactive) | 
COc1ccc(Cn2c(=O)c3oc4ccccc4c3n(CC(=O)Nc3ccc(F)cc3F)c2=O)cc1 | -0.479% (inactive) | 
Clc1ccccc1CSc1nnc(-c2ccco2)c(-c2ccco2)n1 |  | 25.1 µM (active)
Cn1c(C(=O)NCCCN2CCN(c3cccc(Cl)c3)CC2)cc2c(=O)n(C)c3ccccc3c21 | -27.7% (inactive) | 
CCOc1ccc(CNC(=O)c2cc(-c3ccc(Cl)s3)nc3ccccc23)cc1 | -0.709% (inactive) | 
O=C1CCCc2cc(S(=O)(=O)N3CCCC(C(=O)NCc4ccccc4)C3)ccc2N1 (stereo not given) | -1.43% (inactive) | 
N=c1oc2ccccc2cc1C(=O)N/N=C/c1ccccc1 | -4.25% (inactive) | 
Cc1ccccc1CSCCNC(=O)C1CCN(S(=O)(=O)Cc2ccccc2)CC1 | -4.58% (inactive) | 
CCOc1ccc(CNC(=O)C2CCCN(c3nnc(C)c4c(C)n(-c5ccccc5)nc34)C2)cc1 (stereo not given) | -6.21% (inactive) | 
O=C(CNC(=O)c1ccco1)OCC(=O)c1ccccc1 | -1.99% (inactive) | 
COc1ccc(OC)c(-n2nnc(-c3nc(-c4cc(OC)c(OC)c(OC)c4)no3)c2C)c1 | 2.73% (inactive) | 

SMILES | max response, negative = inhibition | Potency
Cc1ccc(-c2cc(C(=O)Oc3ccccc3Cl)no2)cc1C | -5.97% (inactive) | 
CC(C)Nc1nc(N(c2ccccc2)c2ccccc2)nc(-n2ccnc2)n1 | 1.14% (inactive) | 
CCCCCn1c(CCNC(=O)c2ccc(F)cc2)nc2ccccc21 |  | 4.47 µM (active)
Cc1ccc(S(=O)(=O)c2c(Nc3cccc(Cl)c3)sc(C(=O)c3ccc4c(c3)OCO4)c2N)cc1 | -3.98% (inactive) | 
Cc1cc(C)cc(NS(=O)(=O)c2ccc(-c3cc(C)no3)s2)c1 | -11.1% (inactive) | 
CC(=O)c1nn(-c2ccc(OC(F)(F)F)cc2)nc1Nc1ccccc1 | 1.04% (inactive) | 
Cc1cccc(C(=O)NCCCN2CCCC2=O)c1 | 6.06% (inactive) | 
O=C1CCCN1CCCNc1ncnc2c1[nH]c1ccccc12 |  | 15.8 µM (active)
Cc1ccc(CSc2nc3ccsc3c(=O)n2CCC(C)C)cc1 | -1.1% (inactive) | 
CCC(=O)N1CCc2cc(CNS(=O)(=O)c3ccc(Br)s3)ccc21 | -0.767% (inactive) | 
COc1ccc(Cn2c(C(=O)O)c(CNCc3cccc(OC)c3)c3ccc(C)cc32)cc1 | -10.4% (inactive) | 
OCc1cnc(SCc2ccc(F)cc2)n1Cc1ccc(F)cc1 | -1.84% (inactive) | 
Cc1nn(C(C)C(=O)NCCc2ccccc2)c(=O)c2c1sc1ccccc12 (stereo not given) | -6.56% (inactive) | 
COc1ccccc1NC(=O)C(=O)c1cc(C)n(-c2ccccc2F)c1C | -2.07% (inactive) | 
c1cncc(-c2nc(N3CCNCC3)c3ccccc3n2)c1 | -1.38% (inactive) | 
CCOC(=O)c1ccc(CSc2nnc3cc(C)c4ccccc4n23)cc1 | -5.57% (inactive) | 
COc1ccccc1NC(=O)CCC(=O)N1CC(C)Oc2ccc(C)cc21 (stereo not given) | -2.9% (inactive) | 
COc1cccc(-c2nnc3n(CCc4ccccc4)c(=O)c4ccccc4n23)c1O | -2.72% (inactive) | 
COc1cc(NC(=S)NCCSc2ccc(C)cc2)cc(OC)c1 |  | 2 µM (active)
COc1ccccc1/C=C/C1=NC(=C\N(C)C)/C(=O)O1 | -17.3% (inactive) | 
CC(=O)c1c(O)c(C)c(O)c(Cc2c(O)c3c(c(C(=O)/C=C\c4ccccc4)c2O)OC(C)(C)C=C3)c1O |  | 31.6 µM (active)
COc1ccccc1-n1c(-c2ccc(C)cc2)cn2c3c(=O)n(C)c(=O)n(C)c3nc12 | 0.477% (inactive) | 
CNc1nc(SC)nc(N(C#N)CC(=O)OC)n1 |  | 17.8 µM (active)

SMILES | max response, negative = inhibition | Potency
CC(=O)NC1=NN(C(C)=O)C(C)(c2ccc(C)cc2)S1 (stereo not given) | -0.836% (inactive) | 
CCOc1ccc(CNC(=O)c2cc(=O)[nH]c3ccc(S(=O)(=O)N4CCCCC4)cc23)cc1 | 0.425% (inactive) | 
COc1cc(OC)cc(C(=O)Nc2cc3nn(-c4ccccc4)nc3cc2Cl)c1 | 6.82% (inactive) | 
CCN(CC)CCNc1ncnc2c1cnn2-c1cc(Cl)ccc1C | 0.243% (inactive) | 
CCOc1ccc(CNC(=O)C2CCCN(S(=O)(=O)N(CC)c3ccc(OCC)cc3)C2)cc1 (stereo not given) | 3.48% (inactive) | 
Cc1cc(C)nc(N(C#N)CC(=O)Nc2ccccc2)n1 | 7.7% (inactive) | 
COc1ccc(-c2nc3scc(CCNS(=O)(=O)c4cc(F)ccc4OC)n3n2)cc1OC | -6.79% (inactive) | 
CCn1c(=N)c(C(=O)NCCCOC)cc2c(=O)n3cccc(C)c3nc21 |  | 31.6 µM (active)
O=C(C1COc2ccccc2O1)N(Cc1cccnc1)c1nc2c(F)cc(F)cc2s1 (stereo not given) | -3.06% (inactive) | 
O=C(CC(c1cccs1)N1Cc2ccccc2C1=O)Nc1ccc(F)cc1F (stereo not given) | -5.84% (inactive) | 
Cc1ccc(C2C=C(c3ccc(Cl)cc3)Nc3nc(NC(=O)CCC(=O)O)nn32)cc1 (stereo not given) | 0.942% (inactive) | 
O=C(CSc1n[nH]c(-c2ccccc2)n1)N1CCCCC1 | 2.8% (inactive) | 
Cc1cccc(C(=O)NCC(=O)OCC(=O)N2CC3(C)CC2CC(C)(C)C3)c1 (stereo not given) |  | 14.1 µM (active)
COc1ccc(Cl)cc1NC(=O)Cn1c(=O)c2ccccc2n2nncc12 | -4.81% (inactive) | 
Cc1c(C(=O)N(C)C)sc2c1c(=O)n(-c1ccc(F)cc1)c(=O)n2CC(=O)N(C)c1ccccc1 | 1.44% (inactive) | 
Cc1ccc(C(=O)COC(=O)C(Cc2c[nH]c3ccccc23)NC(=O)c2ccc(Br)cc2)cc1 (stereo not given) | -0.996% (inactive) | 
O=C(/C=C/c1ccccc1)c1ccoc1 | -1.4% (inactive) | 
Cc1ccc(-c2cnc(C3CC3)o2)cc1S(=O)(=O)Nc1cccc(C)c1C | -6.32% (inactive) | 
COc1ccc(-n2c(=O)c3c(c4cc(OC)ccc4n3C)n(Cc3cccc(C)c3)c2=O)cc1 | -1.25% (inactive) | 
CCOc1ccccc1NC(=O)CSc1ncc(S(=O)(=O)c2ccc(C(C)(C)C)cc2)c(=O)[nH]1 |  | 28.2 µM (active)
O=C(OCN1C(=O)c2ccccc2C1=O)/C(=C\c1ccco1)NC(=O)c1ccccc1 |  | 0.316 µM (active)
Clc1ccc(-c2nnc(SCc3nc4ccccc4s3)o2)cc1 | -2.22% (inactive) | 
O=C(CCn1c(=S)[nH]c2ccccc2c1=O)NCCCN1CCCC1=O | 0.249% (inactive) | 

SMILES | max response, negative = inhibition | Potency
CCOc1cc(-c2nnc(SCC(=O)NC3CCCCC3)nc2-c2ccc(OC)c(OCC)c2)ccc1OC | 0.915% (inactive) | 
Cc1cccc(C(=O)NCCc2nc3ccccc3n2Cc2ccccc2Cl)c1 |  | 8.91 µM (active)
Cc1ccc(S(=O)(=O)NC(=O)COc2ccccc2C)cc1 | -0.523% (inactive) | 
COc1ccc(Cl)cc1NC(=O)COC(=O)C(CC(C)C)N1C(=O)C2CC=CCC2C1=O (stereo not given) |  | 12.6 µM (active)
COc1cccc(-c2cc(C(=O)Nc3ccc(C)cc3)[nH]n2)c1 | -0.83% (inactive) | 
COc1cc(NC(=O)CSc2nc3nc(C)c(Cc4ccc(C)cc4)c(C)n3n2)cc(OC)c1OC | -4.19% (inactive) | 
CCCCCn1c(=O)[nH]c2cc(C(=O)Nc3ccc(F)cc3)ccc2c1=O | -0.504% (inactive) | 
Cc1nnnn1/C(=C\c1ccccc1)C(=O)OCC(=O)N1CC2(C)CC1CC(C)(C)C2 (stereo not given) | -0.133% (inactive) | 
COc1cc(NC(=O)c2cc(C3CC3)nc3c2c(C)nn3-c2ccccc2)cc(OC)c1 | -4.38% (inactive) | 
Cc1ccccc1-c1nc(SCC(=O)N(C)c2ccccc2)c2c(=O)n(C)c(=O)n(C)c2n1 | 0.835% (inactive) | 
CC(C)Oc1c(Br)cc(Br)cc1/C=N/NC(N)=S |  | 0.708 µM (active)
COc1ccc(-c2noc(-c3ccc(N4CCN(c5ccccc5)CC4)c([N+](=O)[O-])c3)n2)cc1OC | -4.6% (inactive) | 
CCc1ccccc1NC(=O)c1cnn(-c2ccc(F)cc2)c1C1CCNCC1 | -1.82% (inactive) | 
O=C(NCC1CCCO1)/C(=C\c1ccco1)NC(=O)c1ccccc1 (stereo not given) | -1.92% (inactive) | 
COCCNC(=O)COc1ccccc1C | 1.74% (inactive) | 
COC(=O)c1sccc1S(=O)(=O)N(CC(=O)Nc1ccc(C)c(F)c1)c1ccc(C)c(C)c1 | -3.08% (inactive) | 
CCN(c1ncnc2c1cnn2-c1ccc(C)cc1)C1CCCCC1 | 1.62% (inactive) | 
COc1ccc(OCCCn2c(C)nc3cc(C)c(C)cc32)cc1 | -3.67% (inactive) | 
O=C(CSc1ncc(S(=O)(=O)c2ccc(Br)cc2)c(=O)[nH]1)Nc1ccc2c(c1)OCCO2 | -23.7% (inactive) | 
Cc1cc(-c2ccc(C)c(S(=O)(=O)N3c4ccccc4CC3C)c2)on1 (stereo not given) | -1.84% (inactive) | 
CCC(=O)NCCc1nc2ccccc2n1CC | 4.89% (inactive) | 
